Measurements as given in PubChem BioAssay (NCI).
This is part of a sample that, as a whole, favours compounds with a hit. Of some 83,000 tested, about 20% had one in any assay.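 How to read the values: 0–100, growth inhibition (40 = 60% inhibited); 0, no net growth; -100 to 0, cell death (-40 = 40% of starting cells died; -100 = all dead).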 Activity calls are given as the source filed them. How the source made its calls: active means growth percent below 10; inactive means the rest.

Key:
Assay in all cases: NCI-60 one-dose screen, 48 h (100 = growth as untreated, 0 = no growth, -100 = all killed)
Settings in all cases: 10 µM unless noted
NCI-H23 lung = system: NCI-H23 lung
NCI-H226 lung = system: NCI-H226 lung
NCI-H322M lung = system: NCI-H322M lung
HOP-62 NSCLC = system: HOP-62 NSCLC
NCI-H460 lung = system: NCI-H460 lung
HOP-92 NSCLC = system: HOP-92 NSCLC
NCI-H522 lung = system: NCI-H522 lung
A549/ATCC NSCLC = system: A549/ATCC NSCLC
786-0 renal = system: 786-0 renal
COLO 205 colon = system: COLO 205 colon

Measured: growth

Cc1ccc([C@H]2C(C(=O)c3ccc(Cl)cc3)C3(N[C@@H]2c2ccccc2)C(=O)Nc2ccccc23)cc1 (some centres undefined)
active: HOP-92 NSCLC -3.21%
inactive: NCI-H23 lung 44.1% | NCI-H226 lung 45.5% | NCI-H322M lung 55.4% | HOP-62 NSCLC 44% | NCI-H460 lung 45.8% | NCI-H522 lung 12.9% | A549/ATCC NSCLC 25.9% | 786-0 renal 33.4% | COLO 205 colon 19.2%

O=C(/C=C/c1ccc(O)c(O)c1)NC1CCOC1O (centres undefined)
inactive: NCI-H23 lung 104% | NCI-H226 lung 120% | NCI-H322M lung 105% | HOP-62 NSCLC 101% | NCI-H460 lung 116% | HOP-92 NSCLC 91.5% | NCI-H522 lung 75.6% | A549/ATCC NSCLC 99.4% | 786-0 renal 97.2% | COLO 205 colon 105%

CSc1ccc(C(=O)Nc2ccc3nn(/C(C#N)=C/c4ccccn4)nc3c2)cc1
inactive: NCI-H322M lung 15.4% | A549/ATCC NSCLC 10.6%
active: NCI-H23 lung -84% | NCI-H226 lung -59.2% | HOP-62 NSCLC -46.2% | NCI-H460 lung -54.9% | HOP-92 NSCLC -48.5% | NCI-H522 lung -87.9% | 786-0 renal -95.5% | COLO 205 colon -86.1%

CC(C)c1sc(NC(=O)c2cc(NC(=O)c3cc(NC(=O)c4cscn4)cn3C)cn2C)nc1C(=O)NCCCN(C)C
inactive: NCI-H322M lung 19.9% | HOP-62 NSCLC 16.1% | NCI-H460 lung 89.9% | A549/ATCC NSCLC 105% | 786-0 renal 64.8%
active: NCI-H23 lung -22.3% | NCI-H226 lung -54% | HOP-92 NSCLC -22.9% | NCI-H522 lung -74.8% | COLO 205 colon -63%

COc1cc2c(c(OC)c1OC)C(=O)CC(c1cccc(NC(=O)[C@@H](N)CC(C)C)c1)O2 (some centres undefined)
inactive: NCI-H23 lung 102% | NCI-H226 lung 94.3% | NCI-H322M lung 111% | HOP-62 NSCLC 99% | NCI-H460 lung 106% | HOP-92 NSCLC 80.2% | NCI-H522 lung 90% | A549/ATCC NSCLC 93.1% | 786-0 renal 96.4% | COLO 205 colon 118%

C=C1CCC2C3(C)COC(c4cccc(F)c4)OC3CCC2(C)C1C/C=C1/C(=O)OCC1O (centres undefined)
inactive: NCI-H226 lung 30.7% | NCI-H322M lung 53.3% | HOP-62 NSCLC 22.6% | A549/ATCC NSCLC 23.3%
active: NCI-H23 lung -37.6% | NCI-H460 lung 8.73% | HOP-92 NSCLC -6.12% | NCI-H522 lung -76.1% | 786-0 renal -84.8% | COLO 205 colon -51.5%

Cn1cc(-c2nnc(N)nc2-c2c[nH]c3ccccc23)c2cccnc21
inactive: NCI-H23 lung 65.7% | NCI-H226 lung 71.1% | NCI-H322M lung 69.9% | HOP-62 NSCLC 48.1% | NCI-H460 lung 15.2% | HOP-92 NSCLC 87.1% | NCI-H522 lung 21.4% | A549/ATCC NSCLC 46% | 786-0 renal 54.9% | COLO 205 colon 25.9%

CC(=O)N1CCN(Cc2ccc3c(NNC(=O)c4cnccn4)nc4cc(F)ccc4n23)CC1
inactive: NCI-H23 lung 34.3% | NCI-H322M lung 32.7% | HOP-62 NSCLC 15.4% | HOP-92 NSCLC 56.1% | NCI-H522 lung 57.2% | A549/ATCC NSCLC 25.4%
active: NCI-H226 lung 8.73% | NCI-H460 lung 9.64% | 786-0 renal 0.0554% | COLO 205 colon 9.92%

O=C(/C=C/c1cccc(OCc2ccc(F)cc2)c1)c1nc2ccccc2[nH]1
active: 786-0 renal -46.1%
inactive: NCI-H23 lung 73% | NCI-H226 lung 42.2% | NCI-H322M lung 114% | HOP-62 NSCLC 71.1% | NCI-H460 lung 76.8% | HOP-92 NSCLC 27.5% | NCI-H522 lung 63.5% | A549/ATCC NSCLC 49.5% | COLO 205 colon 13.8%

COc1cc(C2CC(c3cc(OC)c(OC)c(OC)c3)=NN2c2ccccc2)ccc1OCc1ccc(C)cc1 (centres undefined)
inactive: NCI-H23 lung 101% | NCI-H226 lung 80.2% | NCI-H322M lung 102% | HOP-62 NSCLC 99.6% | NCI-H460 lung 99.3% | HOP-92 NSCLC 111% | NCI-H522 lung 82.3% | A549/ATCC NSCLC 102% | 786-0 renal 102% | COLO 205 colon 119%

CC(=O)Nc1ccc(-n2cnc3cc(-c4ccc(O)cc4)ccc32)cc1C(F)(F)F
inactive: NCI-H23 lung 21.4% | NCI-H226 lung 44.8% | NCI-H322M lung 41.1% | HOP-62 NSCLC 34.4% | HOP-92 NSCLC 44.8% | A549/ATCC NSCLC 19.4% | 786-0 renal 20.3% | COLO 205 colon 43.8%
active: NCI-H460 lung 9.22% | NCI-H522 lung -33.8%

O=C(O)c1cccc(-c2ccc(/C=N/NC(=O)c3[nH]c4ccc(Br)cc4c3-c3ccccc3)o2)c1
inactive: NCI-H23 lung 86.5% | NCI-H226 lung 87.9% | NCI-H322M lung 78.9% | HOP-62 NSCLC 68.9% | NCI-H460 lung 95.3% | HOP-92 NSCLC 69.1% | A549/ATCC NSCLC 100% | 786-0 renal 84.6% | COLO 205 colon 114%
active: NCI-H522 lung -12.6%

CSc1ccc(NC(=O)c2ccc3nnn(/C(C#N)=C/c4ccccn4)c3c2)cc1
active: NCI-H23 lung -95.9% | NCI-H226 lung -94.9% | NCI-H322M lung 3.57% | HOP-62 NSCLC -58.1% | NCI-H460 lung -47.2% | HOP-92 NSCLC -77.6% | NCI-H522 lung -95.4% | A549/ATCC NSCLC -52.5% | 786-0 renal -98.1% | COLO 205 colon -88.4%

Nc1n[nH]c2cccc(C#Cc3cccc(NC(=O)c4cccc(Cl)c4)c3)c12
active: HOP-92 NSCLC 9.55%
inactive: NCI-H23 lung 38.2% | NCI-H226 lung 45.8% | NCI-H322M lung 49.1% | HOP-62 NSCLC 33.6% | NCI-H460 lung 24.7% | NCI-H522 lung 11.4% | A549/ATCC NSCLC 24.7% | 786-0 renal 11.2% | COLO 205 colon 19.2%

COc1ccc(C(=O)/C=C/c2cccc(Br)c2)cc1S(N)(=O)=O
active: NCI-H23 lung -66.3% | NCI-H322M lung 3.22% | HOP-62 NSCLC -86.8% | NCI-H460 lung 2.36% | HOP-92 NSCLC -9.79% | NCI-H522 lung -79% | A549/ATCC NSCLC -86.2% | 786-0 renal -98.3% | COLO 205 colon -92.6%
inactive: NCI-H226 lung 17.4%

COc1ccc2[nH]cc(-c3nnc(N)nc3-c3c[nH]c4ncc(Br)cc34)c2c1
inactive: NCI-H23 lung 92.2% | NCI-H226 lung 73.1% | NCI-H322M lung 81.3% | HOP-62 NSCLC 75.8% | NCI-H460 lung 80.1% | HOP-92 NSCLC 106% | NCI-H522 lung 84.2% | A549/ATCC NSCLC 98.2% | 786-0 renal 74.8% | COLO 205 colon 132%

N#Cc1c(-c2ccc(Br)cc2)nc2n[nH]c(-c3ccc(Br)cc3)c2c1-c1ccc(F)cc1
inactive: NCI-H23 lung 92.6% | NCI-H226 lung 87.5% | NCI-H322M lung 90.6% | HOP-62 NSCLC 87.9% | NCI-H460 lung 106% | HOP-92 NSCLC 112% | NCI-H522 lung 94.1% | A549/ATCC NSCLC 99.7% | 786-0 renal 102% | COLO 205 colon 92.1%

Cc1cc2c(cc1Cl)C(=O)/C(=C/c1ccc(F)cc1)O2
inactive: NCI-H23 lung 85.8% | NCI-H226 lung 84.3% | NCI-H322M lung 99.6% | HOP-62 NSCLC 93.7% | NCI-H460 lung 105% | HOP-92 NSCLC 93.4% | NCI-H522 lung 65.8% | A549/ATCC NSCLC 103% | 786-0 renal 89.8% | COLO 205 colon 119%

C=C1CC[C@@H]2[C@]3(C)COC(c4ccco4)O[C@@H]3CC[C@@]2(C)[C@@H]1C/C=C1/C(=O)OCC1OC(C)=O (some centres undefined)
inactive: NCI-H23 lung 61.6% | NCI-H322M lung 79.5% | HOP-62 NSCLC 66.5% | NCI-H460 lung 37.6% | HOP-92 NSCLC 37.9% | A549/ATCC NSCLC 38.7% | COLO 205 colon 48.6%
active: NCI-H226 lung 0.912% | NCI-H522 lung -29.9% | 786-0 renal 3.41%

CC1(C)CC[C@]2(C(=O)Nc3ccc(Br)cc3)CC[C@]3(C)C(=CCC4[C@@]5(C)C[C@@H](O)[C@H](O)[C@@](C)(CO)C5CC[C@]43C)C2C1 (some centres undefined)
active: NCI-H23 lung 9.43% | NCI-H226 lung -28.6% | HOP-62 NSCLC 5.6% | NCI-H460 lung -42.1% | HOP-92 NSCLC -53.4% | NCI-H522 lung -31.3% | 786-0 renal -28.2% | COLO 205 colon -74.1%
inactive: NCI-H322M lung 54.5% | A549/ATCC NSCLC 17.2%

COc1ccc(/C=C2\C(=O)Nc3ccc(Cl)cc32)cc1OCc1ccccn1
active: HOP-92 NSCLC -12.7% | 786-0 renal -18.6%
inactive: NCI-H23 lung 31.6% | NCI-H226 lung 15.6% | NCI-H322M lung 56% | HOP-62 NSCLC 14.6% | NCI-H460 lung 26.4% | NCI-H522 lung 81.1% | A549/ATCC NSCLC 41% | COLO 205 colon 77.8%

Cc1cc(C)n(-c2ccc3nnc(-c4ccccc4)n3n2)n1
inactive: NCI-H23 lung 94.1% | NCI-H226 lung 105% | NCI-H322M lung 110% | HOP-62 NSCLC 122% | NCI-H460 lung 104% | HOP-92 NSCLC 85.2% | NCI-H522 lung 74.7% | A549/ATCC NSCLC 99.6% | 786-0 renal 93.9% | COLO 205 colon 115%

Clc1cccc(Cl)c1/C=C/c1cc(/C=C/c2ccc(Br)cc2)c2ccccc2n1
inactive: NCI-H23 lung 98.2% | NCI-H226 lung 93% | NCI-H322M lung 89.7% | HOP-62 NSCLC 94% | NCI-H460 lung 99.5% | HOP-92 NSCLC 86.2% | NCI-H522 lung 97.9% | A549/ATCC NSCLC 98.2% | 786-0 renal 92.2% | COLO 205 colon 117%

COc1ccc(C2=NN(C(C)=O)C(c3ccc(OCc4ccc(Cl)cc4)c(OC)c3)C2)cc1OC (centres undefined)
inactive: NCI-H23 lung 58% | NCI-H226 lung 49.9% | NCI-H322M lung 81.9% | HOP-62 NSCLC 76.2% | NCI-H460 lung 41.3% | HOP-92 NSCLC 37.1% | NCI-H522 lung 28.5% | A549/ATCC NSCLC 29% | 786-0 renal 57.9% | COLO 205 colon 41.3%

COc1cc(C2CC(c3cc(OC)c(OC)c(OC)c3)=Nc3c(N)nc(N)nc3N2)ccc1Oc1nc(NCCO)nc(N2CCOCC2)n1 (centres undefined)
inactive: NCI-H23 lung 95.8% | NCI-H226 lung 84.2% | NCI-H322M lung 86.2% | HOP-62 NSCLC 90.4% | NCI-H460 lung 106% | HOP-92 NSCLC 103% | NCI-H522 lung 87.2% | A549/ATCC NSCLC 99.2% | 786-0 renal 97.6% | COLO 205 colon 110%

CCCCSc1nc(NCCc2c[nH]c3ccccc23)c(C#N)c(-c2ccc(F)cc2)n1
inactive: NCI-H23 lung 82.3% | NCI-H226 lung 72.5% | NCI-H322M lung 86.3% | HOP-62 NSCLC 68.5% | NCI-H460 lung 25.7% | HOP-92 NSCLC 55.7% | NCI-H522 lung 69% | 786-0 renal 71.8% | COLO 205 colon 57.8%
